# This is a sample that favours compounds with a hit; in the whole collection about 18% have one here.
# IL-1B inflam inh = inhibitors of inflammasome signaling (IL-1 beta secretion); hit rate 4.7% among 360,000; AID 743279; activity change, % at 57.5 µM; THP-1 LPS/ATP IL-1B secretion, AlphaLISA, 16 h; stronger effect = lower value; in the data active = activity change below about -50%; inconclusive = mostly about -30% to -49%
#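 Secreted IL-1B measured by AlphaLISA bead assay after 16 h compound exposure of THP-1 cells; compounds (final up to 57.5 uM) added 1 h before LPS (250 ng/mL) and ATP (1.25 mM) stimulation; lower signal means less secretion.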
# TDP1 block = blocks human tyrosyl-DNA phosphodiesterase 1. Potency, µM (highest dose often 130 µM), actives largely listed as inhibitors. Q9NUW8. AID 485290. hit rate 0.28% among 350,000. recombinant TDP1, AlphaScreen DNA substrate cleavage; also: nearly all actives have a fitted effect of over 40% in size
# Target sequence (Q9NUW8 whole entry, looked up): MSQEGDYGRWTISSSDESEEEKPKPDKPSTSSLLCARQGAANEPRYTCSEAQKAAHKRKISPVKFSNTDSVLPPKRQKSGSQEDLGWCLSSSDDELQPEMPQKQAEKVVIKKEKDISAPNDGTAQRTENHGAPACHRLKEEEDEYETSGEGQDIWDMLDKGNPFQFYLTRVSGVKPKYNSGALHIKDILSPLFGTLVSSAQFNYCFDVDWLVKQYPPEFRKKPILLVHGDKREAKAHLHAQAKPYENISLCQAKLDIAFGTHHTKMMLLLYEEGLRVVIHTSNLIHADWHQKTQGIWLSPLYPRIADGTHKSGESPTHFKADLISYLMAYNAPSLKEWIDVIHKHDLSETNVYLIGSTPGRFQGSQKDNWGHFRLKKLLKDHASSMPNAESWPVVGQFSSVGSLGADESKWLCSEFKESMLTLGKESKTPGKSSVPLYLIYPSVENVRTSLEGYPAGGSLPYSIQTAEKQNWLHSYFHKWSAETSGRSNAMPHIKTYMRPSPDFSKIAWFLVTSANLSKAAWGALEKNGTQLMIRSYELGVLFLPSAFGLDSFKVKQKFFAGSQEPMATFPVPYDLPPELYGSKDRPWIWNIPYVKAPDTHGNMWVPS
#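 Recombinant E. coli-expressed Tdp1 (1 nM) preincubated with compound 15 min at RT, then 5'-biotin/3'-phosphotyrosine-FITC DNA substrate (15 nM) added for 5 min. AlphaScreen beads (10 ug/ml) added, 10 min RT; tyrosine-FITC cleavage read as signal loss.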
# TDP1 cell CPT = growth inhibition of DT40 Tdp1-/-;hTDP1 cells with camptothecin (screen for TDP1 inhibitors); chicken DT40 Tdp1-/-;hTDP1 cells + 20 nM CPT, ATP luminescence, 48 h; Potency, µM (highest dose often 46.2 µM), hits mostly inhibitors; hit rate 12% among 420,000; AID 686979; also: nearly all actives have a fitted effect of over 55% in size
#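 Chicken DT40 Tdp1-/- cells stably complemented with human TDP1 were seeded at 400 cells/well in medium containing 20 nM camptothecin, exposed to pin-transferred compounds, and grown at 37 °C for at least 48 hr. Viability was read as ATP luminescence.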
# TDP1 cell noCPT = qHTS for Inhibitors of human tyrosyl-DNA phosphodiesterase 1 (TDP1): qHTS in cells in absence of CPT; DT40 Tdp1-/- hTDP1 cells, no CPT, ATP luminescence, 48 h; Potency, µM (doses to about 46.2 µM), most hits filed as inhibitors; hit rate 15% among 420,000; also: nearly all actives have a fitted effect of over 55% in size
#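 Stably hTDP1-transfected Tdp1-null chicken DT40 cells were treated with library compounds minus camptothecin and grown for at least 48 hr at 37 °C, after which cellular ATP was quantified by luminescence.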
# Six1-Eya2 inh = Six1/Eya2 interaction inhibition; activity change, % (concentration not given with the values); hit rate 0.56% among 360,000; AlphaScreen GST-Six1/His-Eya2 binding, biochemical; stronger effect = lower value; AID 651725; in the data active = activity change below about -65%; inconclusive = mostly about -30% to -63%
#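 AlphaScreen with GST-Six1 and His-Eya2 (5X mix: 250 nM and 500 nM), glutathione donor and nickel acceptor beads; buffer 50 mM Tris pH 8.0, 300 mM NaCl, 1 mM TCEP; 1 h at 37 C in the dark.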
# CtBP-E1A inh = CtBP/E1A binding inhibition; AlphaScreen GST-E1A/His-CtBP binding, 1536-well; stronger effect = lower value; activity change, % (concentration not given with the values); hit rate 0.49% among 340,000; AID 651724; in the data active = activity change below about -65%; inconclusive = mostly about -30% to -63%
#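 Homogeneous bead-based format: GST-tagged E1A captured on glutathione donor beads, His-tagged CtBP on nickel acceptor beads; compounds precede bead addition by 2 h at 37 °C.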
# Hits are given with their value; n = inactive; u = inconclusive; x = no result given; ! = not active in a repeat; [ ] = dose if it differs, or a comment. Unless noted, calls follow the shape of the dose curve; as a rule, active = well fitted curve in the direction sought with a large enough effect; inconclusive = small, poorly fitted or top-dose-only effect, or another doubt; inactive = no such curve, though single readings can be large; an effect the other way counts as inactive or inconclusive.
SMILES,IL-1B inflam inh,TDP1 block,TDP1 cell CPT,TDP1 cell noCPT,Six1-Eya2 inh,CtBP-E1A inh
COC(=O)c1ccc(Nc2cc(C)nc3nc(C)nn23)cc1,n,n,n,n,u,u
CN1CCN(c2ccccc2NC(=O)c2cccs2)CC1,n,n,n,n,n,n
O=C(NCCCN1CCCC1=O)c1ccc(S(=O)(=O)Nc2cccc(C(F)(F)F)c2)cc1,n,n,u,20.6µM,n,n
CCN(CC)N=Nc1ccc(C(=O)O)cc1,n,n,n,n,n,n
COC(=O)c1sc(-c2cccs2)cc1NC(=O)/C=C/C(=O)O,-92,n,u,15µM,n,n
Cc1c(C(=O)Nc2ccc(F)cc2)nnn1-c1cccc(C(F)(F)F)c1,n,n,7.3µM,9.2µM,n,n
CN1CCN(Cc2nnc(-c3ccccc3)o2)CC1,n,x,n,n,n,x
O=C(NC1CCN(c2ncccn2)CC1)c1ccccc1Cl,n,x,n,n,n,x
COCCN=C1N[C@@H](c2ccc(Br)cc2)C(C(=O)OC)=C(C)N1Cc1ccccc1,u,x,u,u,n,n
OCCN1CCN(CC(O)COCCOc2ccc(Br)cc2)CC1 (configuration not stated),n,n,u,23.1µM,n,n
Nc1cc(Oc2ccc(F)cc2F)cc([N+](=O)[O-])c1,n,n,n,n,n,n
N#C/C(=C\c1cccc(O)c1)C(=O)N1CCCCC1,-73,x,n,u,n,n
O=C(C(=O)N1CCc2ccccc2C1)c1cn(CC(=O)N2CCOCC2)c2ccccc12,n,n,n,u,n,n
O=C(NCCc1cccc(Cl)c1)c1cc2ccccc2oc1=O,n,x,n,n,n,n
CCOC(=O)[C@H]1[C@H]2COc3ccc(C)cc3[C@@H]2N2C(=O)CN(Cc3ccccc3)C(=O)[C@@]12C,u,n,u,u,n,n
Cc1ccc(-c2csc(NC(=O)Cc3ccc(F)cc3)n2)o1,-64.6,n,n,n,n,n
O=c1c2ccccc2nc(/C=C/c2cccc([N+](=O)[O-])c2)n1CCCO,n,x,n,u,n,n
COc1cccc(NC(=O)c2cc3c(-c4ccc(Cl)cc4)nn(C)c3s2)c1,x,n,u,14.6µM,x,x
CC1(c2ccccc2)NC(=O)N(CC(=O)NNC(=O)c2ccccc2)C1=O (configuration not stated),n,n,n,n,n,n
CC1=CC2=NC(=O)/C(=C\c3cccn3CCOc3cccc(C)c3)C(=N)N2O1,-55.6,n,n,u,n,n
COc1ccccc1Nc1cc(C)nc2nc(-c3ccccc3)nn12,x,n,16µM,u,x,x
CCCCn1c(SCC(=O)Nc2ccc(F)cc2)nc2c(sc3ccccc32)c1=O,x,n,n,n,x,x
Cc1ccc(NC(=C(C#N)C#N)c2ccccc2)cc1,n,x,u,12µM,n,n
Cc1ccc(-n2c(=O)c3sccc3n(CC(=O)NCC3CCCO3)c2=O)cc1F (configuration not stated),n,n[0.0935 µM],n,n,n,n
Cc1cc(OCC(=O)N2CCC(O)(c3ccc(Cl)cc3)CC2)c2c(C)cc(=O)oc2c1,n,n,n,n,n,n
SMILES,IL-1B inflam inh,TDP1 block,TDP1 cell CPT,TDP1 cell noCPT,Six1-Eya2 inh,CtBP-E1A inh
CC1=C(c2ccc(C)cc2)S(=O)(=O)N(Cc2ccc(C(=O)Nc3ccc(C)c(F)c3)cc2)C1=O,x,n,26µM,u,x,x
COc1ccc(C(N)CCc2ccc(C)o2)cc1 (configuration not stated),u,n,u,18.4µM,n,n
Cc1nc(C)c(C(=O)NCCC(c2ccccc2)c2ccccc2)o1,n,n,u,11.6µM,n,n
COc1ccccc1C(=O)NCCNc1nc2cc(C)cc(C)c2cc1C#N,u,x,u,18.4µM,n,x
O=C(Nc1cccnc1Cl)c1cc(-c2ccc(O)cc2)on1,n,50µM,n,n,u,n
COc1ccc(C(=O)COC(=O)C2CCCN2C(=O)C23CC4CC(CC(C4)C2)C3)cc1 (configuration not stated),n,n,23.1µM,n,n,n
Cc1cc(C)c(NC(=O)C(=O)NCC(c2cccnc2)N2CCN(c3ccccc3F)CC2)c(C)c1 (configuration not stated),x,n,14.6µM,14.6µM,x,x
CCN(CC)S(=O)(=O)c1cc(-c2nnc(-c3ccc(Br)cc3)o2)ccc1Br,u,n,15µM,9.2µM,n,n
CCc1ccc(C(C(=O)NCc2ccccc2)N(C(=O)c2csnn2)C2CC2)cc1 (configuration not stated),n,n[0.0935 µM],n,u,n,n

# Assay outcomes (PubChem)
